Source: PubChem BioAssay AID1446 (The Scripps Research Institute Molecular Screening Center, 2008)
The whole screen tested about 220,000 compounds, of which about 2,400 (1.1%) were called active.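 Rule for the calls: active = inhibition above the campaign mean plus 3 SD over all tested compounds (cut at about 24% in these data); inactive = the rest.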 The list comes from a sample in which actives are over-represented; it also holds similar structures and randomly drawn compounds.

test: viability loss in Ba/F3 EpoR-JAK2V617F cells – cell-based, luminescence, JAK2V617F inhibitor project, primary screen (AID 1446); details: ATP luminescence, at 5.6 µM, active compounds read high;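 note: cytokine-independent growth of Ba/F3 cells driven by EpoR plus mutant JAK2; 0% = DMSO-treated cells and 100% = JAK inhibitor I control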

Structure (SMILES) | inhibition
CC(NC(=O)C(=O)Nc1nccs1)c1ccccc1 (stereo not drawn) | -0.5% (inactive)
CCC(=O)N1CCCc2ccccc21 | -4.91% (inactive)
CCOc1ccc(-n2c(O)c(/C=N/Nc3nnc(C)c(=O)[nH]3)c3ccccc3c2=O)cc1 | -1.02% (inactive)
COc1ccc2nc(Nc3nc(-c4ccncc4)cs3)sc2c1 | 3.58% (inactive)
O=C(CC(c1ccccc1)c1cc(Cl)ccc1O)NCCN1CCOCC1 (stereo not drawn) | -3.6% (inactive)
O=C(Nc1ccccc1Cl)c1ccc2nsnc2c1 | 0.05% (inactive)
Cc1cc2ccccn2c1C(=O)c1cccc(S(=O)(=O)N2CCOCC2)c1 | -0.04% (inactive)
Cn1cc(/C=C/c2nc3ccccc3c(=O)n2-c2cccc([N+](=O)[O-])c2)c2ccccc21 | 0.27% (inactive)
Cc1ccc(-c2cc(C(F)(F)F)n3ncc(C(=O)N4CCCCC4c4cccnc4)c3n2)cc1 (stereo not drawn) | -1.34% (inactive)
COc1ccc(N2CCN(C(=O)CCSCc3ccccc3F)CC2)cc1 | -2.23% (inactive)
O=C(N/N=C\c1cc(Br)c(Br)o1)C1COc2ccccc2O1 (stereo not drawn) | -4.95% (inactive)
Cc1ccc(CNC(=O)CCNC(=O)Cn2ccc3ccccc3c2=O)cc1 | 0.07% (inactive)
COc1cc(OC)nc(S(C)(=O)=O)n1 | -3.65% (inactive)
COc1ccc2c(c1OC)C(=O)OC2Nc1nc(-c2ccccc2)cs1 (stereo not drawn) | 68.6% (active)
CCCCN1C(=O)CCC(C(=O)O)C1c1ccc(OC)cc1 (stereo not drawn) | -6.4% (inactive)
Cc1ccc(S(=O)(=O)N(C)C2(C)CCS(=O)(=O)C2)cc1 (stereo not drawn) | -0.37% (inactive)
CN(C(=O)CSc1nnc(-c2n[nH]c3ccccc23)o1)c1ccccc1 | 2.55% (inactive)
CCC1(C(=O)c2ccccc2)C(c2cccc([N+](=O)[O-])c2)C1(C(=O)OC)C(=O)OC (stereo not drawn) | -2.96% (inactive)
O=c1[nH]c(CSc2ccccc2)nc2c1oc1ccccc12 | -0.61% (inactive)
COc1ccc(Nc2cc(C)nc(-n3nc(C)cc3C)n2)cc1 | 76.7% (active)
CCN1/C(=C\c2ccc3ccccc3[n+]2CC)Sc2cc(C)ccc21 | 99.7% (active)

Structure (SMILES) | inhibition
CN(C)CCCNC(=O)/C=C/c1ccc(OCc2c(F)cccc2Cl)cc1 | 0.9% (inactive)
O=C(O)CCC(=O)Nc1nc2ccc([N+](=O)[O-])cc2s1 | 3.19% (inactive)
O=[N+]([O-])c1cc(C(F)(F)F)ccc1NN=C1CCCC1 | -0.95% (inactive)
COc1ccc(C(=O)C[n+]2ccc(N)c(C)c2C)cc1 | 97.4% (active)
Cc1ccc(S(=O)(=O)C2(S(=O)(=O)c3ccc(C)cc3)CCCC2)cc1 | 30.1% (active)
COc1ccc(C2c3ccc(O)cc3Oc3ncn(CCCO)c(=N)c32)cc1OC (stereo not drawn) | -1.6% (inactive)
CN(C)c1ccc(/C=N/N(Cc2ccccc2)c2ccccc2)cc1 | 3.41% (inactive)
CCCC(=O)Nc1nc2ccc(NC(=O)c3cccnc3)cc2s1 | 2.04% (inactive)
CN(NC(=O)c1ccccc1F)c1nc(C(F)(F)F)nc2ccccc12 | 73.2% (active)
O=[N+]([O-])c1cccc(Nc2c3ccccc3nc3ccccc23)c1 | -2.83% (inactive)
Cc1nc2c(ncn2-c2ccccc2)c(=O)n1NC(=O)CN1CCCC1 | -1.07% (inactive)
COc1ccccc1/C=N\Nc1cc(C)nc(-n2nc(C)cc2C)n1 | -2.19% (inactive)
COc1ccc(N(C(=O)c2ccc(C)cc2)S(=O)(=O)c2cccs2)cc1 | 0.51% (inactive)
O=C(CCl)N(Cc1cccc([N+](=O)[O-])c1)c1cccc(Cl)c1 | 84.1% (active)
Cc1ccc(NC(=O)Nc2ccccc2)c(Br)c1 | 1.27% (inactive)
Cc1ccc(S(=O)(=O)Nc2ccc3ncccc3c2)cc1 | 32.3% (active)
CCOc1ccc(C2c3[nH]c4ccccc4c3CCN2Cc2cccn2-c2ncccn2)cc1 (stereo not drawn) | -1.83% (inactive)
COc1ccccc1N1CCN(Cc2ccc(OC)c3ccccc23)CC1 | 26.8% (active)
Cn1ccc(=Nc2ccc(NC(=O)c3ccc(N=c4ccn(C)c5ccc([N+](=O)[O-])cc45)cc3)cc2)cc1 | 34.4% (active)
CC(C)(C)c1ccc(Oc2ccc(N)cc2)cc1 | 33.3% (active)
COc1ccc(Cl)cc1C(=O)NCC#N | -0.27% (inactive)

Structure (SMILES) | inhibition
Cc1ccc(-c2cc(=O)c3ccc(F)cc3[nH]2)cc1 | -1.31% (inactive)
Cc1cc(C(=O)CCl)c(C)n1CC1COc2ccccc2O1 (stereo not drawn) | 2.03% (inactive)
CC(C)(C)c1cc(P(=O)(c2ccccc2)c2ccccc2)ccc1O | -0.07% (inactive)
Cc1onc(C(=O)NN)c1-c1csc(COc2ccccc2)n1 | 3.97% (inactive)
O=C(CCl)Nc1ccc(Sc2ccc(NC(=O)CCl)cc2)cc1 | 39.2% (active)
CCN(CC)C(=O)CN(c1cccc([N+](=O)[O-])c1)S(=O)(=O)c1ccccc1 | 0.82% (inactive)
COc1cc2c(cc1O)[C@H](Cc1ccc(Oc3cc(C[C@@H]4NCCc5cc(OC)c(O)cc54)ccc3O)cc1)NCC2 | 1.92% (inactive)
COc1ccccc1Nc1nc(N)nc(CN(C)C2CCCCC2)n1 | -3.54% (inactive)
Cc1ccc(NC(=O)CC(=O)Nc2ccc(C)cc2)cc1 | -3.42% (inactive)
COc1ccc(CCNS(=O)(=O)c2ccc(C(=O)NCc3ccco3)cc2)cc1OC | -0.49% (inactive)
CC(=O)NCCc1nc2cc(NC(=O)c3ccccc3)ccc2n1C | 3.36% (inactive)
Cc1ccc(N(C(=O)Cc2cccs2)C2C=CS(=O)(=O)C2)cc1Cl (stereo not drawn) | 3.93% (inactive)
CC[C@H]1CN2CCc3cc(OC)c(OC)cc3[C@@H]2C[C@@H]1C[C@H]1NCCc2cc(OC)c(OC)cc21 | 101% (active)
COc1ccc(C(=O)NNC(=S)NC(=O)c2ccccc2[N+](=O)[O-])cc1 | 0.22% (inactive)
CCCOC(=O)c1[nH]c2c(c1C)C(=O)CC(c1cc(OC)c(OC)c(OC)c1)C2 (stereo not drawn) | 17.1% (inactive)
COc1ccc(CCNC(=O)C(=O)NCC2CCNCC2)cc1OC | -3.6% (inactive)
COc1ccc(C(=O)Nc2ccc(F)cc2F)cc1 | -3.55% (inactive)
CCOc1cc(/C=C2/C(=N)N3OC(C)=CC3=NC2=O)ccc1OC | 1.56% (inactive)
CCC(C)C(=O)Nc1cc([N+](=O)[O-])ccc1Cl (stereo not drawn) | -3.84% (inactive)
CCOC(=O)c1ccccc1NS(=O)(=O)c1ccc(OC)cc1 | -0.82% (inactive)
CN(Cc1cccnc1)C(=O)c1cc(COc2ccc3ncccc3c2)on1 | 54.2% (active)
